Compound activity deposited in PubChem BioAssay by Broad Institute.
DENV2 CPE: protects cells from dengue virus 2 cytopathic effect | actives 1.7% (n = 350,000) | AID 651640 | DENV2-infected cells, cytopathic effect rescue, plate reader | CPE inhibition, % at 9.99 µM; in the data active means CPE inhibition above about 20%, passing the limit was not always enough; tested in BHK-21 cells;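 further: 0% = median of neutral control wells and 100% = median of positive control wells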
RAD52 anneal inh: blocks human RAD52 DNA annealing | recombinant RAD52 DNA annealing, FRET fluorescence | actives 0.46% (n = 360,000) | inhibition, % at 18.7 µM | P43351;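 active means every replicate showing at least 50% inhibition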
GSIS activator: primary screen for activators of insulin secretion dependent on glucose, INS-1E cells, GLuc reporter luminescence | INS-1E GLuc reporter insulin secretion, 2-3 h | AID 743287 | actives 0.61% (n = 370,000) | activation, % at 16.6 µM;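 active means lowest replicate activation of at least 40%, so every replicate reaches that level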;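 further: 0% = median of neutral control wells and 100% = median of IBMX positive control wells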
dFosB act: mouse delta FosB homodimer activation | P13346 | purified delta FosB, TAMRA-CDK5 oligo fluorescence polarization; percent of positive-control signal above neutral wells | activation, % at 25 µM | actives 0.99% (n = 340,000);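 active means mean activation above about 17%, with every replicate also reaching it, limit read from the data, passing the limit was not always enough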
RAD54 branch: inhibitors of human RAD54 branch migration; Q92698; actives 0.14% (n = 360,000); AID 602329; RAD54 Holliday junction branch migration, FAM/BHQ fluorescence; inhibition, % at 10.4 µM;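 active means mean normalized replicate activity at least 40 and at least half of replicates scoring 40 or more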;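 further: 0% = median of neutral control wells and 100% = median of positive control wells; inhibitors cause a drop in the FAM fluorescence signal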
Target sequence (Q92698 whole entry, looked up): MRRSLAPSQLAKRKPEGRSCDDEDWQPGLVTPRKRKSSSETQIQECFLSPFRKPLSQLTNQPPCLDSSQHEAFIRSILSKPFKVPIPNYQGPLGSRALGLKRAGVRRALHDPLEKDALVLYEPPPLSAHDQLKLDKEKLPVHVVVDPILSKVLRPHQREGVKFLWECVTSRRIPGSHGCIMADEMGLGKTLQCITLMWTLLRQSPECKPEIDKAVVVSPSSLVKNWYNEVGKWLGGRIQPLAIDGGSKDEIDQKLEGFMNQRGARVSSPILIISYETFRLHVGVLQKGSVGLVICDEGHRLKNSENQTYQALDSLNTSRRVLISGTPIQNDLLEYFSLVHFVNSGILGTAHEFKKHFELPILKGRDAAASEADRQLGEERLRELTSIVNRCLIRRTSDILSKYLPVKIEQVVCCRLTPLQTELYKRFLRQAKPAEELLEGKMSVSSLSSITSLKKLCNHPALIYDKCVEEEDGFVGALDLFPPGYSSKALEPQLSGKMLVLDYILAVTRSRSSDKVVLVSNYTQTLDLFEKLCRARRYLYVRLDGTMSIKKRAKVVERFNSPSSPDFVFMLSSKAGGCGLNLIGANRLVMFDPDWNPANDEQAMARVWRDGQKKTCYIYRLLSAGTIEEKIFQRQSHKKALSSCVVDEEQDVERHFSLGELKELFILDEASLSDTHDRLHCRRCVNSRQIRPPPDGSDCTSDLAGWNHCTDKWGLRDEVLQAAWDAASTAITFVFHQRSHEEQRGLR
MLL AF4-AF9 inh: inhibitors of human MLL-AF4/AF9 interaction; P42568; AlphaScreen, biotin-AF4 peptide binding to FLAG-AF9; inhibition, % at 10 µM; actives 0.47% (n = 350,000); AID 651704;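 active means every replicate reaching a set inhibition limit, whatever the replicate mean, cut at about 25% in these data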;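 further: 0% = plate neutral control median and 100% = total signal loss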
* hit, by the source's call; . = not tested or not shown; ! = not active in a repeat. Only some compounds are listed: those with a hit (about 3.1% of all), similar ones and a draw of the others.

SMILES	DENV2 CPE	RAD52 anneal inh	GSIS activator	dFosB act	RAD54 branch	MLL AF4-AF9 inh
CC1(C)Cc2c(sc3nnn(CC(=O)Nc4ccccc4)c(=O)c23)CO1	-3.5	-29.2	-5.7	-19.9	-16.0	-0.4
CCCNC(=O)N1[C@H](CO)[C@@H](c2ccccc2-c2ccc(OC)cc2)[C@@H]1C#N	-6.1	-0.9	-7.1	.	.	1.4
C[C@H](CO)N1C[C@H](C)[C@@H](CN(C)CC2CC2)OCCCC[C@H](C)Oc2ccc(NC(=O)Nc3ccc4c(c3)OCO4)cc2C1=O	-0.8	47.6	-6.3	.	8.3	28.9*
Cc1ccccc1-c1ccc([C@H]2[C@@H](CO)N3CCCCN(C(=O)Nc4cccc(F)c4)C[C@H]23)cc1	45.1*	10.0	.	.	-27.5	10.1
Cc1ccc(S(=O)(=O)Nc2ccc3c(c2)CC(=O)N([C@H](C)CO)C[C@H](C)[C@H](CN(C)C(=O)Nc2c(C)noc2C)O3)cc1	-9.4	5.4	-6.4	.	.	-18.8
COc1ccc(NC(=O)N2CCCCN3[C@H](CO)[C@H](c4ccc(C5=CCCC5)cc4)[C@H]3C2)cc1	8.2	34.1	.	.	3.3	15.1
C#CCOCCOCCOCCNc1nc(N2CCN(C(=O)[C@H](CCCCN)n3cc([C@@H](N)CC(C)C)nn3)CC2)nc(N2CCN(C(=O)[C@H](Cc3cc4ccccc4[nH]3)n3cc([C@@H](N)Cc4ccc(O)cc4)nn3)CC2)n1	.	.	.	59.3*	11.3	.
CCOc1cc2[nH]c(=S)n(CCc3ccc(OC)c(OC)c3)c(=O)c2cc1OCC	.	.	.	-0.8	-5.6	.
CN(C)C(=O)C[C@H]1CC[C@@H](NC(=O)NC2CCCCC2)[C@@H](CO)O1	.	-5.6	7.1	.	0.2	-3.0
Cc1ccccc1-c1ccc([C@H]2[C@@H](CO)N3CCCCN(C(=O)Nc4cccc(F)c4)C[C@@H]23)cc1	-11.5	32.3	-24.3	.	18.0	-3.0
COc1ccccc1-c1nnc2n1N=C(c1ccc(O)c(O)c1)CS2	.	.	.	4.5	-6.3	.
COc1ccc(CCNC(=O)COC(=O)c2cncc(Br)c2)cc1OC	-7.7	-4.0	55.8*	-1.6	-6.1	-0.1
O=C(O)[C@H]1[C@H](CO)[C@H]2Cn3c(ccc(-c4ccccc4)c3=O)[C@H]2N1CCc1ccccc1	-6.1	.	9.0	.	0.0	-1.1
C[C@H](CO)N1C[C@H](C)[C@@H](CN(C)Cc2ccc(Oc3ccccc3)cc2)Oc2ccc(NC(=O)CCN3CCOCC3)cc2C1=O	-1.6	-8.2	7.1	.	4.0	8.0
COc1ccccc1N(CC(=O)NCC1CCCO1)C(=O)CNS(=O)(=O)c1ccc(Cl)cc1 (stereo not drawn)	-2.1	-19.4	41.9*	-8.0	-3.6	-6.1
COc1ccc(NC(=O)Nc2cccc3c2O[C@@H](CN(C)C(=O)Nc2ccccc2)[C@H](C)CN([C@H](C)CO)C3=O)cc1	36.5*	-0.4	-23.9	.	1.2	-1.2
O=C(Nc1ccc(C(=O)N2CCCC2)cc1)c1cccc(C(F)(F)F)c1	14.7	-11.8	47.6*	-6.3	-5.8	1.0
CS(=O)(=O)c1cnc(-c2ccccc2)nc1Oc1ccc(F)cc1	.	.	65.3*	-7.0	.	.
CC(CCc1ccc(O)cc1)NC(c1ccccc1)c1ccc(Cl)cc1 (stereo not drawn)	55.4*	5.3	54.0	-7.0	-11.6	3.8
O=C(C[C@@H]1C[C@H]2c3cc(NC(=O)Nc4ccccc4F)ccc3O[C@H]2[C@H](CO)O1)NCC1CC1	27.4*	-2.1	0.4	.	-6.5	3.2
COc1ccc(NC(=O)Nc2ccc3c(c2)C(=O)N([C@@H](C)CO)C[C@@H](C)[C@@H](CN(C)S(=O)(=O)c2ccc(Cl)cc2)OCCCC[C@@H](C)O3)cc1	4.1	6.0	4.9	.	-0.1	-0.9
CO[C@@H]1CN(C)C(=O)c2cc(NC(=O)C3CCC3)ccc2OC[C@@H](C)N(Cc2ccncc2)C[C@@H]1C	41.2*	11.8	-1.7	.	0.0	-3.0
COc1ccc(C(=O)c2[nH]c(N)c(C(=O)NCCc3c[nH]c4ccccc34)c2-c2c(F)cccc2Cl)cc1	66.8*	-15.6	-6.6	.	.	-3.0
COc1cc2nc(Cl)nc(N3CCCCC3)c2cc1OC	0.7	-13.3	6.1	-6.4	.	1.2
O=C(NCC1CC1)[C@H]1[C@H](CO)[C@H]2Cn3c(ccc(C4=CCCC4)c3=O)[C@@H]1N2CCC(F)(F)F	-1.7	-17.4	-0.6	.	-1.5	0.5
CCCN(C)C[C@@H]1OCCCC[C@@H](C)Oc2ccc(NC(=O)Nc3ccc4c(c3)OCO4)cc2C(=O)N([C@H](C)CO)C[C@H]1C	-12.8	31.1	5.0	.	-0.7	25.3*
COc1ccc(S(=O)(=O)N(C)C[C@H]2OCc3cnnn3CCCC(=O)N([C@H](C)CO)C[C@@H]2C)cc1	6.3	-13.1	8.1	.	4.6	-1.8
C[C@H](CO)N1C[C@H](C)[C@@H](CN(C)Cc2ccncc2)Oc2ccc(NC(=O)C3CC3)cc2C1=O	.	.	0.2	.	-1.2	-0.3
Cc1ccc(S(=O)(=O)N2CC[C@@H]3[C@H]2c2cc(-c4ccc(C#N)cc4)ccc2N[C@@H]3CO)cc1	24.3*	.	12.2	.	-8.9	.
